Compounds with a hit are over-represented: about 32% of the library has one in this group of screens.
PostGolgi yeast = phenotypic screen on post-Golgi transport, primary screen; post-Golgi transport phenotypic cell assay; inhibition, % at 10 µM; 0.9% of 98,000 active;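 also: yeast cells grown in 1536-well plates; yeast grown about 18 h at 30C before absorbance read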
CYP2C9 inh = blockers of cytochrome P450 2C9 activity – biochemical, luminescence, ADME assay, primary screen; P11712; CYP2C9 Supersomes, luciferin-H conversion; inhibition, % at 5 µM; 20% of 96,000 active; AID 777, 2007;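 active = blocking of liver enzyme CYP2C9 beyond about 50% at 5 µM, limit read from the data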
PostGolgi ctrl = growth inhibition of yeast control strain, primary screen, counter-screen for post-Golgi transport modulator project | efflux-deficient yeast background strain, growth absorbance A615, 16 h | inhibition, % at 10 µM | 5% of 98,000 active | AID 738, 2007
CYP2C19 inh = blockers of cytochrome P450 2C19 activity – biochemical, luminescence, ADME assay, primary screen | P33261 | CYP2C19 Supersomes, luciferin-H EGE luminescence, 30 min | 21% of 96,000 active | inhibition, % at 5 µM;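 active = CYP2C19 inhibition above a set limit at 5 µM in the primary screen, cut at about 50% in these data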;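 also: plate controls were negative control wells for no effect and 2.5 mM tranylcypromine positive control for full effect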
Target sequence (P33261 whole entry, looked up): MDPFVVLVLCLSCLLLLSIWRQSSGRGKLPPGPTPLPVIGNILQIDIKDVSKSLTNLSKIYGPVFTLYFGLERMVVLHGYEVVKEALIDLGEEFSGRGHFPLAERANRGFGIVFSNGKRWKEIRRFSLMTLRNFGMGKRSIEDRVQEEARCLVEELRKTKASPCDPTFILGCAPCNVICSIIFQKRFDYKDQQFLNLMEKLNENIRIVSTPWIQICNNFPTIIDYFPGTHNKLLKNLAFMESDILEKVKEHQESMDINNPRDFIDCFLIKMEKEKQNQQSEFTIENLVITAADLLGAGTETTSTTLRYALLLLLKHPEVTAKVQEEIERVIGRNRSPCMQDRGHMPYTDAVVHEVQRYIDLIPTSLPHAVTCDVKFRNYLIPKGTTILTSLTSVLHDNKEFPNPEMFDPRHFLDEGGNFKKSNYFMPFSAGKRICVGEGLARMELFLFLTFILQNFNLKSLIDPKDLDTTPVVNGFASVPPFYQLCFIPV
CYP2C9 act = human CYP2C9 activators, primary screen, biochemical, luminescence; recombinant CYP2C9, luciferin-H conversion; active compounds read high; factor 1 = untreated enzyme, 0 = blocked; Cytochrome P450 2C9 (Homo sapiens), P11712; AID 1024, 2008; activation factor at 5 µM; 1.4% of 96,000 active;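 active = activation factor of 2 or more for CYP2C9 at a 5 µM dose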;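 also: 0 = sulfaphenazole-blocked wells and 1 = vehicle-only wells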
CYP2C19 activ = human CYP2C19 activators, primary screen, biochemical, luminescence | AID 1025, 2008 | Cytochrome P450 2C19 (Homo sapiens), P33261 | 96,000 tested, under 10 active | activation factor at 5 µM | recombinant CYP2C19, luciferin-H EGE luminescence; active compounds read high; 0 = fully inhibited enzyme, 1 = untreated enzyme;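 active = activation factor of at least 2 at 5 µM in the primary screen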;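 also: 0 = wells with 2.5 mM tranylcypromine and 1 = vehicle-only wells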
* hit, by the source's call; . = no result given. Rule as the data show it, unless noted: active = inhibition above about 30%; inactive = the rest.

SMILES | PostGolgi yeast | CYP2C9 inh | PostGolgi ctrl | CYP2C19 inh | CYP2C9 act | CYP2C19 activ
CCCCC(=O)OCC(=O)c1[nH]c(C)c(C(=O)OCC)c1C | 4 | 83* | 3 | -13 | 0.2 | 1.1
Cc1ccc2nc3c(cc2c1)c(NC(=O)c1cccnc1)nn3C | -10 | 58* | 1 | 40 | 0.4 | 0.6
O=C(c1ccco1)N1CCN(c2nc(C3CC3)nc3sc4c(c23)CCCC4)CC1 | 12 | 70* | 15 | 36 | 0.3 | 0.6
COc1ccc(-c2noc(CSc3nc(-c4ccccc4)cc(=O)[nH]3)n2)cc1OC | 0 | 60* | -1 | 44 | 0.4 | 0.6
O=C(c1cccc(S(=O)(=O)N2CCCCC2)c1)N1CCOCC1 | 1 | 5 | 2 | 2 | 0.9 | 1
CCOC(=O)C1CCCN(c2nc3ccccc3nc2C(C#N)C(=O)OCCOC)C1 (stereo not given) | -6 | 35 | 8 | 22 | 0.6 | 0.8
COC(=O)Nc1ccc(S(=O)(=O)Nc2cccc3ccccc23)cc1 | 7 | . | 11 | . | . | .
N#Cc1c(N)nc2c(c1N)CC(=O)N2c1ccc(Cl)cc1 | 7 | 30 | 10 | 52* | 0.7 | 0.5
Cc1ccc(CSc2nc3c(c(=O)[nH]2)C(c2ccncc2)C2=C(CCCC2=O)N3)cc1 (stereo not given) | -19 | 95* | 0 | 94* | 0.1 | 0.1
CCCN1C(=O)c2ccccc2NC1c1ccc(OC)cc1OC (stereo not given) | 2 | 53* | 7 | 63* | 0.5 | 0.4
COc1ccc(COC(=O)C2=C(C)NC(=O)NC2c2ccc(O)c(OC)c2)cc1 (stereo not given) | -8 | 62* | -4 | 70* | 0.4 | 0.3
COc1ccc(CCN(C(=O)C(F)(F)F)C(C(=O)NC2CCCC2)c2cccs2)cc1 (stereo not given) | -3 | 77* | 7 | 63* | 0.2 | 0.4
CCOC(=O)CNC(=O)CSc1nc2nc(C)c(Br)cc2[nH]1 | 0 | 61* | 8 | 60* | 0.4 | 0.4
Cc1cc(S(=O)(=O)Nc2ccc(F)cc2)c(C)s1 | 3 | 51* | 13 | 84* | 0.5 | 0.2
N#Cc1nc(-c2ccc(F)cc2)oc1NCc1cccc2c1OCO2 | 1 | 63* | 5 | 17 | 0.4 | 0.8
Cc1ccc(C2(c3ccc(C)cc3)CC2C(=O)Nc2ccc([N+](=O)[O-])cc2O)cc1 (stereo not given) | 101* | 75* | 91* | 20 | 0.2 | 0.8
COc1cccc(S(=O)(=O)N2CCOCC2)c1 | -9 | -17 | -13 | 42 | 1.2 | 0.6
O=C(CCCN1C(=O)c2ccccc2C1=O)N1CCC(c2ccccc2)C1 (stereo not given) | 0 | 67* | -1 | 79* | 0.3 | 0.2
COc1cccc(NC(=O)COC(=O)c2c(-c3ccccc3)noc2C)c1 | 6 | 60* | 15 | 60* | 0.4 | 0.4
CCOc1ccc(OCC)c(NC(=O)c2ccc(CNc3c(N4CCOCC4)c(=O)c3=O)cc2)c1 | 5 | 26 | 1 | 21 | 0.7 | 0.8
CC(C)CCN=Cc1c(O)n(-c2ccccc2)c(=O)c2ccccc12 | 6 | 16 | 39* | 19 | 0.8 | 0.8
CCCCOc1ccc(/C(O)=C2/C(=O)C(=O)N(CCCOC)C2c2ccncc2)cc1C (stereo not given) | 0 | 14 | 2 | -1 | 0.9 | 1
O=C(NCCc1ccccc1)c1ccc([N+](=O)[O-])cc1 | 1 | -16 | -1 | 48 | 1.2 | 0.5
CC(Cc1cccs1)NC(=O)Nc1ccccc1 (stereo not given) | -1 | 57* | -3 | 89* | 0.4 | 0.1
COc1cccc(N(C(=O)Cn2nnc(-c3ccc(C)cc3)n2)C(C(=O)NC(C)(C)C)c2c[nH]c3ccccc23)c1 (stereo not given) | 1 | 88* | 6 | 40 | 0.1 | 0.6
CN(C)c1ccc(C2C=C(c3ccc(Cl)cc3OC(F)F)Nc3ncnn32)cc1 (stereo not given) | 3 | 94* | 31* | 99* | 0.1 | 0
Cc1ccc(Sc2nc(-c3ccccc3)ccc2C#N)cc1 | 2 | 19 | 5 | -1 | 0.8 | 1
CCOC(=O)c1nnn(-c2nonc2N)c1COc1c(C=O)cccc1OC | 12 | 71* | 19 | 14 | 0.3 | 0.9
O=C(Nc1ccccc1)N(Cc1ccccc1)CC(O)C(F)(F)F (stereo not given) | -9 | 35 | 12 | 16 | 0.6 | 0.8
